Experimental data from PubChem BioAssay (Tox21).
Inconclusive results are not listed. Activity calls are given as the source filed them. Unless noted, the call rests on the fitted dose curve.

Assays:
[1] = Nuclear factor erythroid 2-related factor 2/antioxidant responsive element (Nrf2/ARE) small molecule agonists: qHTS cell viability counter screen in human keratinocytes (AID 1919968; active means well fitted curve in the direction sought with a large enough effect in the repeat runs; an effect the other way counts as inactive or inconclusive; further: nearly all actives have a fitted effect of over 55% in size)
Outline: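 Cytotoxicity was multiplexed with the Nrf2/ARE luciferase assay in the same wells. Stably transfected HaCaT keratinocytes were treated with test compounds for 23 h at 37 C. Cell viability was then measured by CellTiter-Fluor fluorescence.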

[2] = Nuclear factor erythroid 2-related factor 2/antioxidant responsive element (Nrf2/ARE) small molecule agonists: luciferase reporter gene qHTS assay in human keratinocytes (AID 1919969); further: nearly all actives have a fitted effect of over 35% in size
[3] = molecular target: Gonadotropin-releasing hormone receptor (Homo sapiens) (UniProt P30968); assay: Human gonadotropin-releasing hormone receptor (GnRHR) small molecule agonists, calcium flux assay in GnRHR-HEK293 cells (AID 1920063); further: nearly all actives have a fitted effect of over 35% in size
Gonadotropin-releasing hormone receptor (Homo sapiens), sequence (P30968 whole entry, looked up): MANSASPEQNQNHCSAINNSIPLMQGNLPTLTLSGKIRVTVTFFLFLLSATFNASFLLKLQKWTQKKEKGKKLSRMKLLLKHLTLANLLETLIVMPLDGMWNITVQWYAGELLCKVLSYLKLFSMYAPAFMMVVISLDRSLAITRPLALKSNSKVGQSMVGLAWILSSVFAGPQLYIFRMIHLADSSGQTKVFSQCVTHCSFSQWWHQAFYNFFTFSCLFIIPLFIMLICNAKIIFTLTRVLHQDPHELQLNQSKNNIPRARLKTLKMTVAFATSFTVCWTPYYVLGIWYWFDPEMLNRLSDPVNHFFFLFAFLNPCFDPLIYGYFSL
Outline: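 Agonist activity was measured as intracellular calcium flux in HEK293 cells engineered to stably express human GnRHR. After dye loading for 1 hour at 37 C, compounds in DMSO were added and fluorescence was followed for 3 minutes.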

[4] = molecular target: KiSS-1 receptor (Homo sapiens) (UniProt Q969F8); assay: Human kisspeptin (KISS1R) small molecule agonists, calcium flux assay in KISS1R-HEK293 cells (AID 1920064; active means well fitted curve in the direction sought with a large enough effect in the repeat runs; an effect the other way counts as inactive or inconclusive)
KiSS-1 receptor (Homo sapiens), sequence (Q969F8 whole entry, looked up): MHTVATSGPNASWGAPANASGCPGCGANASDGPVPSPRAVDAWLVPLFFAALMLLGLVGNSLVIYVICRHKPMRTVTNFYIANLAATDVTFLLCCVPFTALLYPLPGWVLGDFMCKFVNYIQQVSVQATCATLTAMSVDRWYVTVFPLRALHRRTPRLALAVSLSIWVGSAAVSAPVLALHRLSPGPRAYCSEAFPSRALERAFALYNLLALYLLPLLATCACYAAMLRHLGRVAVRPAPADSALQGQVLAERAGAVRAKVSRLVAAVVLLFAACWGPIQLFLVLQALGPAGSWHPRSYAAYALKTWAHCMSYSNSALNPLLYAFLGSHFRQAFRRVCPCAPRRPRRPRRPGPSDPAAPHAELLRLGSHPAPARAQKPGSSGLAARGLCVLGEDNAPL
Outline: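 Agonist activity is monitored as intracellular calcium rise in engineered HEK293 cells carrying human KISS1R. Cells are dye-loaded for 1 h at 37 C before compound addition, and fluorescence is recorded for 3 min.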

[5] = G protein-coupled receptor (GPCR) small molecule agonists, calcium flux assay: HEK293 wild type cell line counter screen (AID 1920065)
Outline: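 Seed cells, incubate 18 h (37 C, 5% CO2); add calcium dye, 1 h at 37 C; pin-transfer compounds, ATP control or DMSO; read fluorescence 480/540 nm each second for 3 min.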

[6] = p53 small molecule agonists, cell-based qHTS assay with human liver microsomes (AID 1963577);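 further: p53 response element beta-lactamase reporter cells with liver microsomes plus NADPH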
Outline: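 Reporter activation was measured by LiveBLAzer fluorescence intensity in p53RE-bla cells, which had been exposed to compounds for 16 h at 37 C alongside 0.5 mg/mL human liver microsomes and 0.5 mg/mL NADPH (final concentrations).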

[7] = p53 small molecule agonists, cell-based qHTS assay with rat liver microsomes (AID 1963578)
Outline: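 Compound in DMSO added to p53RE-bla cells 5 h post-plating; rat microsomes/NADPH 0.5 mg/mL final; 16 h, 37 C; LiveBLAzer 2 h RT.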

[8] = p53 small molecule agonists, cell-based qHTS assay with human liver microsomes: qHTS cell viability counter screen (AID 1963579); further: nearly all actives have a fitted effect of over 45% in size
Outline: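 HLM-supplemented (0.5 mg/mL final) and NADPH-supplemented (0.5 mg/mL final) p53RE-bla cultures, 4,000 cells per well, were dosed with compounds in DMSO for 16 h at 37 C; luminescent ATP detection (CellTiter-Glo, 30 min, room temperature) quantified surviving cells.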

[9] = p53 small molecule agonists, cell-based qHTS assay with rat liver microsomes: qHTS cell viability counter screen (AID 1963580); further: nearly all actives have a fitted effect of over 45% in size
Outline: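 Rat liver microsome (0.5 mg/mL final) and NADPH (0.5 mg/mL final) co-incubation with compounds for 16 h at 37 C on HCT-116 p53RE-bla cells; cytotoxicity taken from intracellular ATP luminescence.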

[10] = p53 small molecule agonists, cell-based qHTS assay (AID 1963582; active means well fitted activation curve with a large enough effect in the signal ratio in the repeat runs, not every such curve was filed as active; the % refers to the signal ratio)
Outline: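 Cells carrying a p53-responsive bla reporter are treated with test compounds for 16 h at 37 C; beta-lactamase activity is then detected with LiveBLAzer B/G FRET substrate after 2 h at room temperature.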

[11] = molecular target: 5-hydroxytryptamine receptor 2A (Homo sapiens) (UniProt P28223); assay: 5-hydroxytryptamine receptor 2A (HTR2A) small molecule agonists, cell-based qHTS assay (AID 1963587); further: nearly all actives have a fitted effect of over 30% in size
5-hydroxytryptamine receptor 2A (Homo sapiens), sequence (P28223 whole entry, looked up): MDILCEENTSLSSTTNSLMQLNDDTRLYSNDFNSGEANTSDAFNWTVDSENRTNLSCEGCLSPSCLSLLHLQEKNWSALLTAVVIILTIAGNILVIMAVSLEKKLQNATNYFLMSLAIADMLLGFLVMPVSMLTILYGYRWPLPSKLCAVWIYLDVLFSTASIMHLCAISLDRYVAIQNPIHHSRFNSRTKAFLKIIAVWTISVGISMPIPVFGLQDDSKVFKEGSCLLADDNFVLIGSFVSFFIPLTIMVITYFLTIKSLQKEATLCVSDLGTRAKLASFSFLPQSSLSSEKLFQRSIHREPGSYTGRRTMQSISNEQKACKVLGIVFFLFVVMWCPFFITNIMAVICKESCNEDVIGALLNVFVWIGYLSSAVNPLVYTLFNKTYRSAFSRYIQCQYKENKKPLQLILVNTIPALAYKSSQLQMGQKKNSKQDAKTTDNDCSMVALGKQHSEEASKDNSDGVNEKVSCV
Outline: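 Kinetic calcium-flux fluorescence (2 min, 1 sec intervals) after compound addition in agonist mode. HTR2A-CHO cells were cultured 18 h, then dye-loaded 1 h at 37 C.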

[12] = molecular target: Muscarinic acetylcholine receptor M1 (Homo sapiens) (UniProt P11229); assay: Cholinergic receptor muscarinic 1 (CHRM1) small molecule agonists, cell-based qHTS assay (AID 1963589); further: nearly all actives have a fitted effect of over 35% in size
Muscarinic acetylcholine receptor M1 (Homo sapiens), sequence (P11229 whole entry, looked up): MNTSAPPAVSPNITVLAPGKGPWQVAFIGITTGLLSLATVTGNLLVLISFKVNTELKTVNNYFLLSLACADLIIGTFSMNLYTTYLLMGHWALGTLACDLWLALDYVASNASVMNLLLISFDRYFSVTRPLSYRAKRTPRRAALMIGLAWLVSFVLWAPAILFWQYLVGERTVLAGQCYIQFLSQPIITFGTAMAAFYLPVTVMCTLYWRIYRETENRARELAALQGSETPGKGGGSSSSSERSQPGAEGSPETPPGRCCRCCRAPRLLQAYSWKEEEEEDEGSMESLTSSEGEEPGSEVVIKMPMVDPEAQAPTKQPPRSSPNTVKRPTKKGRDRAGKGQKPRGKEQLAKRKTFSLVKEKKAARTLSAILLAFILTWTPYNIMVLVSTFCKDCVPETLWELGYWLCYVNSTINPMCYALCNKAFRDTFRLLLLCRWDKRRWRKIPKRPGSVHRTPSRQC
Outline: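 Cells were plated and incubated 18 h at 37 C/5% CO2, loaded with calcium dye for 1 h at 37 C, then treated with compounds in DMSO. Fluorescence was recorded kinetically at 1 sec intervals.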

[13] = cAMP Responsive Elements (CRE) small molecule agonists, cell-based qHTS assay (AID 1963590)
Outline: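 Cells carrying a CRE-driven beta-lactamase reporter (HEK 293T) are seeded, incubated overnight (18 h), and treated with test compounds for 3 h at 37 C; reporter activity is then detected with a FRET substrate after 2 h at room temperature.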

[14] = cAMP Responsive Elements (CRE) small molecule antagonists, cell-based qHTS assay (AID 1963591; active means well fitted inhibition curve with a large enough effect in the signal ratio in the repeat runs, not every such curve was filed as active; the % refers to the signal ratio)
Outline: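 Cells (CRE-bla HEK 293T, DMEM with 10% dialyzed FBS and 25 mM HEPES) are seeded and incubated 18 h. Compounds are added with NKH477 agonist at 0.25 uM final for 3 h, then FRET substrate for 2 h.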

[15] = molecular target: Beta-2 adrenergic receptor (Homo sapiens) (UniProt P07550); assay: Adrenergic beta2 receptor (ADRB2) small molecule antagonists, cell-based qHTS assay (AID 1963592); further: series mostly up to about 92 µM; nearly all actives have a fitted effect of over 50% in size
Beta-2 adrenergic receptor (Homo sapiens), sequence (P07550 whole entry, looked up): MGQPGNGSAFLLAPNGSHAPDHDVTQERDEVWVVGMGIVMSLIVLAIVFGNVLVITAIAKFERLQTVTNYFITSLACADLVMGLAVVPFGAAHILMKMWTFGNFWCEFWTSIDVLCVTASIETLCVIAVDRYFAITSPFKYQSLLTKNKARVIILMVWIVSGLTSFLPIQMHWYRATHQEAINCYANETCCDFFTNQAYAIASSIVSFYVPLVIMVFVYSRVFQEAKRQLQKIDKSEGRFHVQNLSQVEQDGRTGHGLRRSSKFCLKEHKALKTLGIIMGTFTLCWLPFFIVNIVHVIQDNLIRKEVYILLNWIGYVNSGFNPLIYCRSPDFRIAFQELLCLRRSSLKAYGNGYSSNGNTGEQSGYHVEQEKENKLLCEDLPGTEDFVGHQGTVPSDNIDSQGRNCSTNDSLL
Outline: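 Assay format: CHO-ADRB2 cells, 18-20hr seeding at 37C/5% CO2, then compound plus 1nM isoproterenol agonist mix for 0.5hr RT. Homogeneous time-resolved fluorescence cAMP detection after 1hr, expressed as 665/615 nm ratio.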

[16] = molecular target: D(2) dopamine receptor (Homo sapiens) (UniProt P14416); assay: Dopamine D2 receptor (DRD2) small molecule agonists, cell-based qHTS assay (AID 1963594); further: nearly all actives have a fitted effect of over 35% in size
D(2) dopamine receptor (Homo sapiens), sequence (P14416 whole entry, looked up): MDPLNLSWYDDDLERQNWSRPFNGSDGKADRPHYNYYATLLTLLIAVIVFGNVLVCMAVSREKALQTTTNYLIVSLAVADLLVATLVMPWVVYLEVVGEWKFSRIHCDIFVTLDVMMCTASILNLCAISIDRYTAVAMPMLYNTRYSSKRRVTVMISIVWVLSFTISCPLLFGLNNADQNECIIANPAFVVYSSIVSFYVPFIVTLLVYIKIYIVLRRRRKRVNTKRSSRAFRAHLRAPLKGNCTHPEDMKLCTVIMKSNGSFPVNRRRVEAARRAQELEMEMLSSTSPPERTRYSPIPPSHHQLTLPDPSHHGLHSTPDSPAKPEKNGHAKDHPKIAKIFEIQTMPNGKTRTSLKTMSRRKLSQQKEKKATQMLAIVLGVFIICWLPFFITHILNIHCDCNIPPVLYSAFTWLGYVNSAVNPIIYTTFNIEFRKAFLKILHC
Outline: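 cAMP accumulation in DRD2-HEK293 cells measured by HTRF after 1 h detection; compounds added 10 min before NKH477 (200nM […]) forskolin-analogue stimulation, 30 min at room temperature, with Ro20-1724 present at 0.1 mM final.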

[17] = molecular target: D(2) dopamine receptor (Homo sapiens) (UniProt P14416); assay: Dopamine D2 receptor (DRD2) small molecule antagonists, cell-based qHTS assay (AID 1963595; active means well fitted inhibition curve with a large enough effect in the signal ratio in the repeat runs, with a control signal flat; the % refers to the signal ratio)
Outline: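 DRD2-HEK293; 0.1 mM Ro20-1724; cpd 10 min RT; NKH477 200 nM + quinpirole 12 nM, 30 min RT; HTRF cAMP (cAMP-d2/anti-cAMP cryptate), 665/620 nm ratio after 1 h.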

[18] = molecular target: 5-hydroxytryptamine receptor 2A (Homo sapiens) (UniProt P28223); assay: 5-hydroxytryptamine receptor 2A (HTR2A) small molecule antagonists, cell-based qHTS assay (AID 1963586); further: nearly all actives have a fitted effect of over 45% in size
Outline: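 CHO cells stably expressing human HTR2A were plated for 18 h at 37 C, then loaded with calcium dye for 1 h. Compounds were preincubated 5 min at room temperature before DOI (4 nM solution) was added. Kinetic fluorescence was read for 3 min.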

[19] = molecular target: Muscarinic acetylcholine receptor M1 (Homo sapiens) (UniProt P11229); assay: Cholinergic receptor muscarinic 1 (CHRM1) small molecule antagonists, cell-based qHTS assay (AID 1963588); further: nearly all actives have a fitted effect of over 40% in size
Outline: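 Compounds were tested at 15 concentrations in three independent runs. Dye-loaded CHRM1-CHO cells were exposed 5 min at room temperature before stimulation by acetylcholine added at 50nM. Intracellular calcium was read kinetically on FDSS for 3 min.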

[20] = molecular target: Beta-2 adrenergic receptor (Homo sapiens) (UniProt P07550); assay: Adrenergic beta2 receptor (ADRB2) small molecule agonists, cell-based qHTS assay (AID 1963593);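 further: CHO cells stably overexpressing human ADRB2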
Outline: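 CHO cells stably over-expressing ADRB2 were plated overnight at 37C, then dosed with compounds plus a stimulation mix containing 100uM IBMX and 25uM Ro-20-1724 for 0.5hr at room temperature. cAMP was measured by HTRF competition, 1hr.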

Measured: Potency

CN(C)CCCNCCC#N
not listed: [18] | [19] | [20]
inactive: all other assays above

CC[C@@H]1C[C@H](N(Cc2cc(C(F)(F)F)cc(C(F)(F)F)c2)C(C)=O)c2cc(C(F)(F)F)ccc2N1C(=O)OC(C)C
inactive: all assays above

O=C(O)c1cccc(Cl)c1Cl
not listed: [17]
inactive: all other assays above

O=Cc1ccc(F)cc1
inactive: all assays above

CC(C)CCO
not listed: [14]
inactive: all other assays above

CNC(=O)c1c(I)c(NC(C)=O)c(I)c(C(=O)O)c1I
not listed: [10] | [18]
inactive: all other assays above

CCC(CO)CO
not listed: [14] | [20]
inactive: all other assays above

CC1CC(=O)CC(C)(C)C1 (stereo not drawn)
inactive: all assays above

Cc1ccc(-c2ccccc2)cc1
not listed: [15]
inactive: all other assays above

C1CCC(SSC2CCCCC2)CC1
not listed: [16]
inactive: all other assays above

C=C(C)C(=O)OC(C)C
not listed: [17]
inactive: all other assays above

CC(=O)CC(C)=O
not listed: [20]
inactive: all other assays above

C=C(C)C(=O)OCCC(C)OC(=O)C(=C)C (stereo not drawn)
not listed: [16]
inactive: all other assays above

CC(C)c1ccccc1O
not listed: [20]
inactive: all other assays above

Nc1nccs1
not listed: [10] | [11]
inactive: all other assays above
